Screening results as filed in PubChem.
Compounds with a hit are over-represented: about 7.5% of the library has one in this group of screens.
Rab9 promoter act: qHTS Assay for Rab9 Promoter Activators | Huh7 Rab9 promoter-luciferase reporter, luminescence, 24 h | actives 2.8% (n = 320,000) | Potency, µM (series often up to 9.22 µM), without a hit: at the top dose activation, negative = inhibition, actives largely listed as activators; also: % of control where 0% means no effect; nearly all actives have a fitted effect of over 60% in size
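Rab9 promoter-driven luciferase in stably transfected Huh7 cells; 1500 cells/well rested 2 h, exposed to compound in DMSO for 24 h at 37 °C, 5% CO2. Luminescence read 10 min after adding luciferase reagent at ambient temperature.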
SMN2 splice enh: qHTS Assay for Enhancers of SMN2 Splice Variant Expression; Potency, µM (top dose mostly 46.1 µM), for inactives: top-dose activity change, positive = activation, actives largely listed as activators; HEK293 SMN2-luciferase splicing reporter, luminescence, 30-36 h; actives 2.8% (n = 210,000); AID 1458, 2008; also: % of control where 0% means no effect; nearly all actives have a fitted effect of over 55% in size
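HEK293 cells carry an SMN2 minigene-luciferase reporter in which exon 7 inclusion puts luciferase in frame. Cells were seeded at 2000 cells/well, attached for 10-12 hours, then exposed to compounds for 30-36 hours at 37C before ONE-Glo luminescence.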
NPC1 promoter act: qHTS Assay for NPC1 Promoter Activators. Huh7 NPC1 promoter luciferase reporter, 24 h. Potency, µM (top dose mostly 9.22 µM), inactives show top-dose activation, most hits filed as activators. actives 2.4% (n = 320,000). AID 485313, 2010; also: % of control where 0% means no effect; nearly all actives have a fitted effect of over 60% in size
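Readout is luciferase luminescence, reflecting NPC1 promoter activation in stably transfected Huh7 cells after 24 h compound exposure at 37 °C in reduced-serum medium with 10% FBS.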
FLuc modulator: qHTS profiling assay for firefly luciferase inhibitor/activator using purifed enzyme and Km concentrations of substrates (counterscreen for miR-21 project) | Luciferin 4-monooxygenase (Photinus pyralis), P08659 | purified FLuc, Km substrates, luminescence inhibition | Potency, µM (titrated, usually from 57.5 µM), for the others: top-dose activity change, negative = inhibition, actives largely listed as inhibitors | actives 6.9% (n = 360,000);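 also: plate controls were vehicle for no effect and reference inhibitor for full effect; nearly all actives have a fitted effect of over 55% in size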
Target sequence (P08659 whole entry, looked up): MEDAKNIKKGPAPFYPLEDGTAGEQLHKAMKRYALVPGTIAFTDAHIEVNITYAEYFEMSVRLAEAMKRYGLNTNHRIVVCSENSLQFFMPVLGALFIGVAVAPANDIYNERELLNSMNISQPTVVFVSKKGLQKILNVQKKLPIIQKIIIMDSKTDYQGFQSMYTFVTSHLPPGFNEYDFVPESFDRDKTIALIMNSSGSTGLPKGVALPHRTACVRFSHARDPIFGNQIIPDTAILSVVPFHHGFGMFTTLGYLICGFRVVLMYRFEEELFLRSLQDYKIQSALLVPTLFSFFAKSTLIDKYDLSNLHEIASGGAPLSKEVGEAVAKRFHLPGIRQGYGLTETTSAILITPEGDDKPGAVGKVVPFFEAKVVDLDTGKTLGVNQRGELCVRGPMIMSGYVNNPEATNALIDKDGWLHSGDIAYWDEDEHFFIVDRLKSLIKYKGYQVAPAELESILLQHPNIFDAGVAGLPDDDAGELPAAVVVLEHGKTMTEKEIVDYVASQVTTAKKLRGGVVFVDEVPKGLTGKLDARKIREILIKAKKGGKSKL
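Biochemical qHTS of compounds, final roughly 60 µM downward over six points, against 10 nM purified firefly luciferase using Km concentrations of substrates (10 uM D-luciferin, 10 uM ATP) in Tris acetate pH 7.5 buffer; luminescence output.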
ELG1 genotoxic: qHTS screen for small molecules that induce genotoxicity in human embryonic kidney (HEK293T) cells expressing luciferase-tagged ELG1 | Potency, µM (titrated, usually from 46 µM), for inactives: top-dose activity change, positive = activation, hits mostly activators | HEK293T ELG1-luciferase reporter, luminescence, 16 h | actives 1.3% (n = 330,000); also: % of control where 0% means no effect; nearly all actives have a fitted effect of over 60% in size
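HEK293T cells expressing luciferase-tagged ELG1 were exposed to compound or DMSO vehicle for 16 hr at 37 °C and 5% CO2. Luciferase activity was then measured with ONE-Glo after 30 min at room temperature.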
Starred values were filed as active, the others as inactive; ? = inconclusive; · = no result shown; [ ] = another dose, or the depositor's remark. Calls follow the shape of the dose curve; as a rule, active = well fitted curve in the direction sought with a large enough effect; inconclusive = small, poorly fitted or top-dose-only effect, or another doubt; inactive = no such curve, though single readings can be large; an effect the other way counts as inactive or inconclusive. Potency is read from the fitted curve at half-maximal effect.

SMILES	Rab9 promoter act	SMN2 splice enh	NPC1 promoter act	FLuc modulator	ELG1 genotoxic
CCOC(=O)Nc1nc(-c2ccc(F)cc2F)cs1	?	26%	?	19µM*	14%
Clc1ccc(-c2cn3cc(Cc4ccccc4)sc3n2)cc1	·	5.6µM*	·	0.24µM*	·
CCc1ccc(CN2CCc3nc(Nc4ccc5c(c4)OCCO5)ncc3C2)cc1	·	·	·	-18%	·
CCN(CC)c1ccc(C2Nc3cccc4cccc(c34)N2)c(O)c1	?	0%	?	17µM*	10%
Cc1cc(C)c2nc3nc(C)c(C)cc3c(N)c2c1	-29%	-79%	-17%	17µM*	13%
O=C(CN1C(=O)/C(=C/c2ccc(Cl)cc2)SC1=S)NC1C=CS(=O)(=O)C1 (stereo not given)	1%	·	-7%	-7%	1%[9.26 µM]
CN(C(=O)c1ccco1)c1nc(-c2ccc(F)cc2)cs1	2.8µM*	·	3.5µM*	2.7µM*	?
O=C(CCC(=O)OCC(=O)c1ccc(-c2ccccc2)cc1)Nc1cccc2cccnc12	-15%	1%	2%	?	-2%
Cn1c2ccccc2c(=O)c2ccc(C#CC3(O)CCCCC3)cc21	0.32µM*	·	0.32µM*	0.38µM*	?
CS(=O)(=O)Nc1cccc(C2=NN(S(C)(=O)=O)C(c3ccccc3)C2)c1 (stereo not given)	22%	-18%	8%	-9%	0%
CCc1cccc(NC(c2ccccc2)c2nnc(-c3ccccc3F)o2)c1 (stereo not given)	·	-5%	·	?	·
COC(=O)CSc1nnc(SCc2ccccc2)s1	8%	-4%	1%	19µM*	2%
COc1ccc(C(C(=O)NC2CCCC2)N(CC2CCCO2)C(=O)Cn2nnc(-c3ccc(C)o3)n2)cc1 (stereo not given)	-2%	5%	0%	0%	2%
Cc1ccc(-n2ncc3c(Nc4cccc(C)c4C)ncnc32)cc1	·	·	·	8.5µM*	·
O=C(Nc1nnc(C2CC2)s1)c1cc2ccccc2o1	3.5µM*	·	2.8µM*	13µM*	?
O=C(C1CC(c2ccc(F)cc2)=NO1)N1CCCCC1 (stereo not given)	?	28µM*	3.2µM*	15µM*	?
COc1cccc(C(=O)Nc2ccc(C(=O)O)cc2)c1	0%	·	6%	?	1%
COc1cc(C)c(C(=O)Oc2cc(C)c(C(=O)O)c(O)c2)c(O)c1	7%	·	-2%	19µM*	5%
CCOC(=O)c1nn(-c2ccc(Br)cc2)cc1C(=O)c1cccc2ccccc12	?	?	20%	6.7µM*	17%
O=C(NC1CCC(O)CC1)c1ccc(-c2ccc(Cl)cc2)o1 (stereo not given)	?	·	?	11µM*	14%
Cc1cc(Cl)ccc1Oc1ncc(-c2ccc(Cl)cc2)cn1	-5%	-24%	-6%	-16%	-7%
Cc1cccc(/N=C/c2c(O)cc(C)oc2=O)n1	0%	-13%	-3%	2%	-7%
CC(C)(C)c1ccc(C(=O)N2CCCC2)s1	19%	·	-7%	15µM*	?
CN(C)c1nc(NCc2ccccc2)nc(N/N=C/c2ccccc2F)n1	0%	-15%	-2%	-6%	-11%
CC(=O)Cn1nnc2sc3c(c2c1=O)CCC(C(C)(C)C)C3 (stereo not given)	2.8µM*	21%	3.5µM*	21µM*	3%
SMILES	Rab9 promoter act	SMN2 splice enh	NPC1 promoter act	FLuc modulator	ELG1 genotoxic
CC(=O)N1CCCN(C(=O)c2ccc3nc(Cc4ccccc4F)oc3c2)CC1	-1%	·	-3%	-5%	7%
CC(C)CCNC(=O)CN(CCCN1CCOCC1)C(=O)Cn1nnc(-c2ccc(F)cc2)n1	4%	10%	-1%	11%	1%
CCn1cc(S(=O)(=O)c2ccc(C)cc2C)c(=O)c2cc(F)c(N3CCCCC3)cc21	·	·	·	-2%	·
O=C(Cn1c(=O)oc2ccccc21)NCC1COc2ccccc2O1 (stereo not given)	-4%	·	-2%	0%	2%
CCC(NC(=O)c1cc(COc2ccc(OC)cc2Cl)on1)c1ccncc1 (stereo not given)	?	·	25%	12µM*	16%
Fc1ccc(-n2nnc(-c3ccnc4ccccc34)n2)cc1	4µM*	·	25%	2.1µM*	?
COc1ccc(C(=O)COC(=O)c2cccc(-n3cnnn3)c2)c(OC)c1	3.5µM*	·	4µM*	11µM*	?
COc1ccc(NC(=O)CNS(=O)(=O)c2ccccc2)cc1Cl	2%	10%	-4%	4%	-1%
COc1cc(CN2CCC(C(=O)NC3CCCC3)CC2)cc(Br)c1O	7%	6%	2%	1%	1%
O=C(/C=C/Nc1ccccc1C(=O)O)c1cccs1	1µM*	11µM*	1.4µM*	3.4µM*	16µM*
CCCCOC(=O)c1ccc(NC(=O)c2ocnc2C)cc1	21%	-8%	19%	17µM*	5%
O=C(O/N=C1/CCSc2ccccc21)c1ccccc1	-5%	-12%	7%	0.67µM*	0%
COc1ccccc1NC(=O)N1CCCC1C(=O)NCc1ccccc1F (stereo not given)	-8%	6.3µM*	1%	-2%	13%
CCOc1ccccc1NC(=O)CSc1nnc(Cc2cccn2C)n1-c1ccc(F)cc1	0%	-2%	1%	5%	-14%
CCN(CC)S(=O)(=O)c1ccc(C(=O)Nc2c3c(nn2C(C)(C)C)CS(=O)(=O)C3)cc1	-2%	4%	3%	4%	1%
CCC1(C)N=C(c2ccc3c(c2)OCO3)CC(c2ccccc2O)N1 (stereo not given)	?	?	11%	7.6µM*	10%
CCC/C=N/Nc1nc2ccccc2s1	2.8µM*	?	3.5µM*	3.4µM*	?
CSc1ccccc1-c1nc(-c2ccncc2)no1	?	·	3.5µM*	?	?
O=C(CCCOc1ccc(Cl)cc1Cl)N1CCc2ccccc2C1	-8%	-58%	-3%	-17%	1%
COc1ccc(NC(=O)CCCCC#Cc2ccccc2)cc1	·	-8%	·	·	·
CCOc1cc(S(=O)(=O)NCc2ccncc2)c(C)cc1C	-18%	-45%	-14%	0%	-2%
COc1ccc(Nc2nc(-c3cc4cccc(OC)c4oc3=O)cs2)cc1	2%	8%	-2%	-17%	6%
CC(C)(C)OC(=O)N/N=C\c1ccc[nH]1	?	27%	-5%	19µM*	7%
COc1cc(/C=C2/C(=N)N3C(=NC2=O)SN=C3S(C)(=O)=O)ccc1OS(=O)(=O)c1ccccc1	-2%	·	1%	-13%	8%
O=C(COc1cccnc1[N+](=O)[O-])N1CCN(S(=O)(=O)c2ccc3ccccc3c2)CC1	0%	-17%	0%	3%	-2%
CCN(CC)C(=S)Nc1ccc(OC)cc1	-3%	6%	-2%	2%	1%
COc1cccc(NC(=O)C2C3C=CC(O3)C2C(=O)O)c1 (stereo not given)	6%	·	-3%	0%	2%
COc1ccc(NC(=O)Cn2c(C(C)C)nc(C)cc2=O)cc1Cl	0%	-20%	-5%	-1%	-2%
